In PubChem BioAssay (NCI):
About 79,000 compounds went through this panel and 15% of them were active in at least one assay; those are over-represented in the sample as a whole. Unmarked numbers belong to inactive results. Rule as the data show it: active = growth inhibition above about 70%; inactive = the rest.

Experiment: NCI Yeast Anticancer Drug Screen. Data for the rad50 strain (AID 155);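 also: 0% = growth of vehicle-only cultures of the same strain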
Settings: S. cerevisiae rad50 strain growth inhibition; at 50.0 µM; stronger effect = higher value
Outline: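 Inhibition values express reduced yeast growth in compound-treated cultures relative to vehicle-treated controls.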

| SMILES | growth inhibition [%] |
| --- | --- |
| Cc1ccc(S(=O)(=O)N/N=C2\CCC3CC2C3(C)C)cc1 (stereo not given) | 1 |
| CC1=C(CC2C(=O)N(c3ccccc3)S(=O)(=O)NC2C)C(=O)N(c2ccccc2)S(=O)(=O)N1C (stereo not given) | 20.1 |
| O=C(Nc1nncs1)c1ccncc1 | -14.8 |
| Cc1c(Cl)cccc1NC(=O)C1CC(Br)C(Br)CC1C(=O)O (stereo not given) | 1.5 |
| CCN(CC)CCCNc1cc(OC)c(Cl)c2cccnc12 | 22.2 |
| Cc1ccc(C(=O)NO)cc1 | 28.8 |
| NC(N)=NS(=O)(=O)c1ccc(NC(=O)c2cccc3c(N)c4ccccc4nc23)cc1 | 5.35 |
| CCCCCCCSCC1OC(n2cnc3c(N)ncnc32)C(O)C1O (stereo not given) | 3.35 |
| C=CC1CC1(Cl)Cl (stereo not given) | -10.9 |
| CC1=C/C(=C(/c2cccc(S(=O)(=O)O)c2)c2cc(C)c(O)c(C(=O)O)c2)C=C(C(=O)O)C1=O | 4.4 |
| Cc1nn(-c2ccccc2)c2c1N=C(C(=O)O)CC(c1ccccc1)=N2 | 18.7 |
| O=C1C[CH]([Ge](=[O])[O][Ge](=[O])[CH]2CC(=O)NC(=O)N2)NC(=O)N1 (stereo not given) | 43.9 |
| O=c1cccccc1Cl | 14.8 |
| COc1cccc(NC(=S)/C(=C(/[O-])c2ccc([N+](=O)[O-])cc2)[n+]2cccc3ccccc32)c1 | 26.1 |
| CC1(C)N=C(/C(Cl)=[N+](/[O-])C(=O)c2ccc(F)cc2)C(C)(C)N1O | -15.5 |
| CC1(C)CC([N+](C)(C)CCCCCC[N+](C)(C)C2CC(C)(C)N(O)C(C)(C)C2)CC(C)(C)N1O | 3.6 |
| CCOC(=O)CC(=O)Nc1cc(C)cc(C)n1 | 2.1 |
| COC(=O)NC(Cc1ccccc1)NC(=O)OC(C)(C)C (stereo not given) | -30.6 |
| CCCNc1cc2c(cc1Br)-c1ccccc1C2=O | -18.8 |
| Oc1ccccc1C=Nc1ccc(I)cc1.Oc1ccccc1C=Nc1ccc(I)cc1.[Co] | 15.8 |

| SMILES | growth inhibition [%] |
| --- | --- |
| CC1=C(C)CC2C(=O)c3c(O)ccc(O)c3C(=O)C2C1 (stereo not given) | 28.9 |
| COc1ccc(Cc2ccccc2)cc1 | -2 |
| O=C(COc1ccc(Cl)cc1)Nc1nccs1 | 4.95 |
| Cc1cc(Cl)c(Cl)cc1Cl | 13 |
| COC(=O)c1cc(OC)c(O)c(OC)c1 | -1.3 |
| OCc1cc(Cl)cc(Cc2cc(Cl)cc(Cc3cc(Cl)cc(Cc4cc(Cl)cc(Cc5cc(Cl)cc(CO)c5O)c4O)c3O)c2O)c1O | -14.8 |
| O=C(Cc1ccccc1)c1c[nH]c2c(O)ccc(O)c12 | -15.1 |
| CCCC(=O)OCC(C)(C)CC(C)C | -9.55 |
| CC(=O)NC1C(O)C(NC(C)=O)C(OC(C)=O)C(OC(C)=O)C1OC(C)=O (stereo not given) | 33.4 |
| O=C(NC1C2CC3CC(C2)CC1C3)c1cc(/C=C/c2ccccc2)[nH]c(=S)n1 (stereo not given) | 15.1 |
| CCCCCCCCCCCCCCCCCC(=O)O | -5.2 |
| [O-][N+]1(CC[N+]2([O-])CCCCC2)CCCCC1 | -16.8 |
| C=CCS(=O)(=O)c1ccc(Cl)cc1 | 1.95 |
| CC(C)C1OC2(CCCCC2)OCC1(C)C (stereo not given) | 23.2 |
| CC(=O)Oc1ccc(NCNc2ccc(OC(C)=O)cc2)cc1 | -11.8 |
| CC1S(=O)(=O)OCCCOS1(=O)=O | -22.8 |
| Cc1cc(N(CCC#N)CCC#N)ccc1/C=C(\NC(=O)/C=C/c1ccccc1)C(=O)N=[N+]=[N-] | -30.4 |
| CC1CC(c2ccccc2)S(=O)(=O)O1 (stereo not given) | -5.9 |
| Cc1ccc(-c2cc(=O)c3cc(C)c(C)c(C(=O)O)c3o2)cc1 | 3.15 |
| Cc1ccc(S(=O)(=O)NCNS(=O)(=O)c2ccc(C)cc2)cc1 | -37.5 |
